Reference: PubChem BioAssay AID1307 (SRMLSC, 2008)
In all, about 1,200 compounds went through this assay and fewer than 10 were called active.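 How the source made its calls: active means inhibition reaching a set limit at one or more tested concentrations; inactive means inhibition under that limit at every dose.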 Not all results are given here. Potency and affinity values are given separately.

Test: yeast RAM network inhibitors, dose response, S. cerevisiae (AID 1307);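 further: 0% = DMSO vehicle wells and 100% = 10 µM 1-NA-PP1 control; higher inhibition means more yeast growth since RAM block rescues cells from 5-FOA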
Conditions: S. cerevisiae RAM network URA3 reporter, 5-FOA growth OD615, hits give high values, yeast express analog-sensitive mutant Cbk1 kinase; at 100 µM unless noted

Structure (SMILES)	max inhibition
COc1ccc(C(=O)NNC(=O)C(Cc2ccc(O)cc2)NC(=O)c2ccccc2NC(=O)c2ccc(OC)cc2)cc1 (stereo unspecified)	3.19% (inactive)
COC(=O)[C@H](Cc1ccccc1)NC(=O)[C@@]1(C)C[C@@H]1[C@@H](NC(=O)OCc1ccccc1)c1ccccc1	5.9% (inactive)
O=C(CCC(=O)c1ccc(Oc2ccccc2)cc1)Nc1cccc(Cl)c1Cl	3.23% [at 25 µM] (inactive)
COc1cccc(/C=C(/C(=O)OCC(=O)NC2CCCC(C)C2C)c2ccccc2)c1 (stereo unspecified)	7.65% [at 50 µM] (inactive)
Cc1ccc(C(=O)C(OC(=O)CCC(=O)Nc2cccc(C)c2)c2ccccc2)cc1 (stereo unspecified)	5.19% (inactive)
CCOC(=O)c1ccc(COC(=O)c2ccc3c(c2)-c2ccccc2C3=O)cc1	5.23% [at 25 µM] (inactive)
CCOC(=O)C1CCN(S(=O)(=O)C(F)(F)c2nc3ccccc3s2)CC1	2.1% [at 0.391 µM] (inactive)
Clc1ccc(-c2nnc(CSc3nnc(-c4cccs4)o3)o2)cc1	2.52% [at 3.125 µM] (inactive)
CCSC1=N/C(=C/c2ccsc2)C(=O)N1c1ccccc1	3.18% (inactive)
CCCNC(=O)c1ccccc1NC(=O)c1ccc(CSc2ccccc2)cc1	5.46% [at 50 µM] (inactive)
Cc1ccc(C2=NN(Cc3nnc(-c4ccccc4)o3)C(=O)SC2)cc1	3.29% (inactive)
O=C(NCc1ccccc1)c1ccc(S(=O)(=O)N2CCCc3ccccc32)cc1	2.24% (inactive)
O=[N+]([O-])c1ccc(N/N=C/c2sc(N3CCOCC3)nc2-c2ccccc2)c(S(=O)(=O)Nc2ccc(Cl)cc2)c1	8.74% (inactive)
CN(C)S(=O)(=O)c1ccc2[nH]cc(/C=C/c3nc4ccccc4c(=O)n3-c3ccccc3)c2c1	10.9% (inactive)
CN(C)c1nc(SCCOC(=O)COc2ccc(Cl)cc2Cl)nc(N(C)C)n1	1.44% [at 0.782 µM] (inactive)
O=C(c1cccs1)n1nc(-c2ccc(Cl)cc2)nc1NCc1ccco1	2.48% (inactive)
O=C(C(Sc1ccccc1)c1ccccc1)N1CCN(c2ccccc2)CC1 (stereo unspecified)	2.99% [at 3.125 µM] (inactive)
CCOC(=O)c1c(NC(=S)Nc2ccc(OC)cc2)sc2c1CCCCC2	3.37% [at 1.563 µM] (inactive)
O=C(/C=C/c1ccc(-c2ccccc2)o1)c1ccccc1	5.06% (inactive)
O=C(Cn1cc(C(=O)c2ccco2)c2ccccc21)NC1CCCCC1	3.76% [at 0.391 µM] (inactive)
O=C1CCC(/C=C/c2ccccc2)=NN1Cc1ccc(Cl)c(Cl)c1	3.06% (inactive)
C=CCO/N=C(/C)c1c(O)c(CC)c(-c2ccccc2)n(-c2ccccc2)c1=O	2.56% [at 0.391 µM] (inactive)
CCOC(=O)c1cccc(NC(=O)CSc2nnc(COc3ccccc3C)o2)c1	2.04% [at 50 µM] (inactive)
Cc1c(NC(=S)NC(=O)Cc2ccccc2)cccc1C(=O)O	2.43% [at 0.196 µM] (inactive)
COc1cc(NC(=O)c2ccc3c(c2)OCO3)c2ncccc2c1	4.22% (inactive)
C/C(=N\OC(=O)c1ccc(OC(C)C)cc1)c1ccc(C)c(C)c1	3.12% (inactive)

Structure (SMILES)	max inhibition
Cc1ccc(N(CCCCN2C(=O)c3ccccc3C2=O)C(=O)c2cccs2)cc1	4.25% (inactive)
Cc1ccc(S(=O)(=O)N2c3cc(C)ccc3OCC2C(C)(C)C)cc1 (stereo unspecified)	3.04% (inactive)
COc1ccc(C(=O)COC(=O)C(CCSC)NS(=O)(=O)c2ccc(Cl)cc2)cc1 (stereo unspecified)	2.78% [at 25 µM] (inactive)
COCCn1c(=NC(=O)c2sc3ccccc3c2Cl)sc2cc(S(N)(=O)=O)ccc21	4.98% [at 50 µM] (inactive)
CCOc1ccc(/C=C2/SC(=S)N(C(C(=O)O)c3ccccc3)C2=O)cc1OCC (stereo unspecified)	3.65% (inactive)
Cc1ccc(-n2c(SCC(=O)N3CCCc4ccccc43)nnc2-c2cccnc2)c(C)c1	3.12% [at 50 µM] (inactive)
O=C(O)c1cc(Sc2ccc(Br)cc2)nc2ccccc12	4.44% [at 50 µM] (inactive)
CCCCc1ccc(N=N/C(C(=O)Nc2ccccc2OC)=C(/C)O)cc1	4.87% [at 50 µM] (inactive)
O=C(COC(=O)CCN1C(=O)/C(=C\C=C\c2ccccc2)SC1=S)Nc1ccc(Br)cc1	9.41% (inactive)
O=C(Nc1ccn(Cc2cccc3ccccc23)n1)c1cccnc1	3.63% (inactive)
CCN(CC)S(=O)(=O)c1cccc(-c2nnc(SCCCC(=O)c3ccccc3)o2)c1	3.65% (inactive)
O/N=C/c1cc(Br)ccc1OCc1cccc(F)c1	1.58% [at 0.196 µM] (inactive)
COC(=O)c1scc(C)c1N/N=C(\C)c1ccc(F)cc1F	8.43% (inactive)
CCCc1nn(C)c(C(=O)Nc2ccc(C(C)(C)C)cc2)c1Cl	3.4% (inactive)
CCCCOn1c(C)c(C(=O)OCC)c2c3no[n+]([O-])c3ccc21	2.31% (inactive)
O=C(NCc1ccc2c(c1)OCO2)c1cc(-c2ccccn2)nc2ccccc12	4.19% [at 3.125 µM] (inactive)
CC(C)(CNC(=S)NCCc1ccccc1)CNC(=S)NCCc1ccccc1	4.96% (inactive)
CCOC(=O)C(C)Sc1cc(CS(=O)(=O)c2ccccc2)nc(-c2ccccc2)n1 (stereo unspecified)	5.53% (inactive)
CCN(CC)S(=O)(=O)c1cc(NS(=O)(=O)c2c(Cl)cccc2Cl)ccc1C	3.03% [at 50 µM] (inactive)
Cc1ccccc1-c1nnn(CC(=O)Nc2ccc3c(c2)OCCO3)n1	4.6% (inactive)
O=C(O)CCN1C(=O)/C(=C/c2cn(-c3ccccc3)nc2-c2cccs2)SC1=S	5.53% (inactive)
COc1ccc(C(=O)/C=C/c2ccc(OC)c(COc3ccc(F)cc3)c2)cc1	5.41% (inactive)
CC(CCc1ccccc1)NC(=O)CNC(=S)N(Cc1cccs1)C1CCCC1 (stereo unspecified)	3.28% (inactive)
COc1ccc(-c2ccc(-c3noc(-c4cccc(OC)c4)n3)c(OC)n2)cc1	4.12% (inactive)
CC1(C)CC(C(CCN(Cc2ccccc2)C(=O)c2ccco2)c2ccc(F)cc2)CCO1 (stereo unspecified)	4.56% [at 50 µM] (inactive)
